Out of some 580,000 compounds screened, about 6,100 (1.1%) were called active. Not shown: some 15% with an inconclusive outcome. This is one part of a sample in which actives are shown more often than they occur. Calls follow the shape of the dose curve; as a rule, active = well fitted inhibition curve with a large enough effect; inconclusive = small, poorly fitted or top-dose-only effect, or another doubt; inactive = no such curve, though single readings can be large or run the other way.
target: Polyunsaturated fatty acid lipoxygenase ALOX12 (Homo sapiens) (UniProt P18054); assay: Primary qHTS assay for inhibitors of human arachidonate 12S-lipoxygenase (ALOX12): Round 2; conditions: purified 12hLO, xylenol orange hydroperoxide absorbance; series mostly up to 108 µM; activity change, negative = inhibition: at the top concentration
Outline: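 Purified human 12hLO at 150 nM in 25 mM Hepes, 0.01% Triton X-100, pH 7.0, preincubated 15 min at room temperature with compound. Reaction started with 40 uM arachidonic acid, 30 min at room temperature. Hydroperoxide measured by Fe-xylenol orange, 573/405 nm absorbance ratio.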
% is scaled to controls: 0 for no effect and ±100 for the full control effect; potency is read from the fitted curve at half-maximal effect.

Chain of Polyunsaturated fatty acid lipoxygenase ALOX12 (Homo sapiens) (P18054 whole entry, looked up): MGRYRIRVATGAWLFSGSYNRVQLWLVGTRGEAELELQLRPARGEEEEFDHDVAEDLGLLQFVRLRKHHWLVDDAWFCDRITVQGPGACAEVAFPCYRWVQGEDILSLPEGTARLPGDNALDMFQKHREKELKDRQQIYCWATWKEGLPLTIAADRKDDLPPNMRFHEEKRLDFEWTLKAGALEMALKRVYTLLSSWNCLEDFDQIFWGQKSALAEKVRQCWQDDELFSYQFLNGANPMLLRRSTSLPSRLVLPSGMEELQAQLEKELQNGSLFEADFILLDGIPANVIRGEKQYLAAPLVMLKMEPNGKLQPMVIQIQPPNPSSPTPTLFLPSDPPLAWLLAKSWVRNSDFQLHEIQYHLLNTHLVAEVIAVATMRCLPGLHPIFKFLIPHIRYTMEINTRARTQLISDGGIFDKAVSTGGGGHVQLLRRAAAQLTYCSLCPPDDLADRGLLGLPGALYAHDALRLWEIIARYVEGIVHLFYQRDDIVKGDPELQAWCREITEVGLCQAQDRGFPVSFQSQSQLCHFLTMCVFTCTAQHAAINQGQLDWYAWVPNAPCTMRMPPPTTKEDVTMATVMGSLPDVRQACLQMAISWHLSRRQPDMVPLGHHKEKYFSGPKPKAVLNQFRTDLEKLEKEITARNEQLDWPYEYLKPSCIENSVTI

Row | SMILES | activity change, negative = inhibition | Potency
1 | CCc1nnc(NC(=O)C2CC(=O)N(c3ccc4c(c3)OCCO4)C2)s1 (stereo not given) | 6.52% (inactive) | 
2 | CCN(CC)C(=O)[C@@H]1CCC[C@@H](NS(C)(=O)=O)CN(C)C(=O)C1 | -7.85% [at 176 µM] (inactive) | 
3 | CCC1CCCCN1C(=O)Cn1c(=O)n(CCCCCC(=O)NCc2ccccc2)c(=O)c2sccc21 (stereo not given) | -3.5% (inactive) | 
4 | CCCNC(=O)C1(C)CCCN(Cc2cccc(C(F)(F)F)c2)C1 (stereo not given) | -21.5% (inactive) | 
5 | Fc1ccc(NCC23CC4CC(CC(C4)C2)C3)cc1 | 2.88% (inactive) | 
6 | Cc1nc2ccccc2c(C)c1CC(=O)N1CCC(C)CC1 | -26% (inactive) | 
7 | COc1ccccc1C(CNC(=O)CCc1nc(-c2ccsc2)no1)N1CCCC1 (stereo not given) | 7.59% (inactive) | 
8 | CCOC(=O)c1c(C)[nH]c(C(=O)OC)c1C | 34.4% (inactive) | 
9 | COC(=O)CNC(=O)c1cc2sccc2n1Cc1ccccc1 | 24.8% (inactive) | 
10 | S=c1[nH]nc(-c2cc(-c3ccsc3)n[nH]2)n1-c1ccccc1 |  | 15.8 µM (active)
11 | COc1ccccc1Oc1coc2cc(OCc3ccc(Cl)cc3)ccc2c1=O | -11% (inactive) | 
12 | O=C(NCCNC(=O)C1CC1)c1c[nH]c2ccccc12 | 1% (inactive) | 
13 | O=C1C(Cl)=C(Oc2ccccc2)C(=O)c2ccccc21 |  | 11.2 µM (active)
14 | Cc1ccc(C(NC(=O)Cc2cccs2)C(=O)Nc2ccc3c(c2)OCO3)cc1 (stereo not given) | -0.457% (inactive) | 
15 | Cc1ccccc1CNC(=O)c1cc(-c2ccncc2)nc2ccccc12 | -19.4% (inactive) | 
16 | O=C(O)COc1ccc2c(=O)c(Oc3ccc(Cl)cc3)coc2c1 |  | 12.6 µM (active)
17 | O=C(Cc1ccc(F)cc1)N1CCC(n2cc(-c3nc(-c4ccccc4)no3)nn2)CC1 | 2.49% (inactive) | 
18 | Cc1ccc(-c2c3c(=O)n(C)c(=O)n(C)c3c3n2C(C)(C)COC3c2ccc(C)cc2O)cc1 (stereo not given) |  | 6.31 µM (active)
19 | O=C(O)c1cc(-c2ccc3ccccc3n2)nc2ccc3ccccc3c12 | 2.92% (inactive) | 
20 | CCOc1cc2ccccc2cc1C(=O)N1CCN(CC(=O)Nc2cccc(F)c2)CC1 | 0.995% (inactive) | 
21 | Cc1[nH]n(C)c(=O)c1N=Nc1ccc(S(C)(=O)=O)cc1 |  | 6.31 µM (active)
22 | COc1ccccc1NC(=O)C(=O)NCc1ccccc1 | -7.75% (inactive) | 
23 | CC(C)(C)c1ccc(C(=O)NNC(=O)C2CC2)cc1 | -4.22% (inactive) | 
24 | COCCCNC(=O)CCn1ccc2cc(S(=O)(=O)N3CCCCC3)ccc21 | -21.4% (inactive) | 
25 | COc1ccc(-c2cn(-c3ccc(C)cc3)c(=O)n2CC(=O)Nc2ccc(OC)c(OC)c2)cc1 | -3.1% (inactive) | 

Row | SMILES | activity change, negative = inhibition | Potency
26 | COc1ccccc1N1CCN(C(=O)CSc2nccn3nc(-c4ccccc4)cc23)CC1 | 9.23% (inactive) | 
27 | O=C(OCC(=O)N1CCOCC1)c1ccc2ccccc2c1 | 198% (inactive) | 
28 | CC(C)c1ccc(OCC(=O)Nc2ccc(C(=O)N(C)C)cc2)cc1 | 4.6% (inactive) | 
29 | CCc1n[nH]c(=S)n1/N=C/c1c[nH]c2ccc(Br)cc12 |  | 15.8 µM (active)
30 | CCc1ccc(-n2ccc3nc(N4CCc5ccccc5C4)ncc3c2=O)cc1 |  | 39.8 µM (active)
31 | CCN(CC)c1ccc(NC(=O)CSc2ncnc3ccccc23)cc1 | -15.3% (inactive) | 
32 | Cc1ccc(-c2cn(CCC(N)=O)c(=O)cn2)cc1 | -22.8% (inactive) | 
33 | Cc1ccc(-c2csc(-c3cc4c([nH]c3=O)CC(c3ccco3)CC4=O)n2)cc1 (stereo not given) |  | 2.24 µM (active)
34 | CCc1ccc(NC(=O)N2CCCC(Cn3cnc4cccnc43)C2)cc1 (stereo not given) | 45.4% (inactive) | 
35 | CC(C)(C)c1ccc(C(=O)NCC(c2ccco2)S(=O)(=O)c2ccc(F)cc2)cc1 (stereo not given) | -22.1% (inactive) | 
36 | Cc1occc(=O)c1OCc1noc(C(=O)NCc2ccc(Cl)cc2)n1 | 30.8% (inactive) | 
37 | CCC(=C/c1sc2ccc3ccccc3c2[n+]1C)/C=C1\Sc2ccc3ccccc3c2N1C |  | 39.8 µM (active)
38 | O=C(Nc1ccc2c(c1)OCCO2)C(=O)c1c[nH]c2cc(F)ccc12 | -16.1% (inactive) | 
39 | O=C(Cc1ccc(Cl)cc1)Oc1ccc2ccccc2c1 | 23.8% (inactive) | 
40 | CC(=O)NC1(C)CCN(Cc2cnc(-c3ccc4c(ccn4C)c3)s2)CC1 |  | 39.8 µM (active)
41 | O=C(Nc1ccc(S(=O)(=O)Nc2ncccn2)cc1)c1cncc(Br)c1 | -19.6% (inactive) | 
42 | CNC(NC(=O)c1ccc(C)cc1)C(Cl)(Cl)Cl (stereo not given) | 3.19% (inactive) | 
43 | CCc1nnc2sc(-c3cccc(NC(=O)Cc4ccccc4)c3)nn12 | 9.63% (inactive) | 
44 | CCOC(=O)c1c(NC(=O)c2ccc(S(=O)(=O)N3CCCC(C)C3)cc2)sc2c1CCN(C(C)C)C2 (stereo not given) | -18.9% (inactive) | 
45 | O=[N+]([O-])c1ccccc1N/N=C1\CCc2ccccc21 | 0.0102% (inactive) | 
46 | COc1ccc(CC(=O)Nc2ccc(-c3nc4ccccc4s3)c(C)c2)cc1 | -8.77% (inactive) | 
47 | Cc1ccc(S(=O)(=O)NCC(C)NS(C)(=O)=O)cc1 (stereo not given) | -14.4% (inactive) | 
48 | CCN(CC1COc2ccccc2O1)S(=O)(=O)N1CCOCC1 (stereo not given) | 8.61% (inactive) | 
49 | CCCNC(=O)C(C)OC(=O)c1cc(=O)[nH]c2ccccc12 (stereo not given) | -59.8% (inactive) | 
50 | COc1ccc(-c2ccccc2CN)cc1 | 23.2% [at 176 µM] (inactive) | 

— PubChem BioAssay AID1671190 (National Center for Advancing Translational Sciences (NCATS), 2021)
